Drawing on PubChem BioAssay AID651820 (National Center for Advancing Translational Sciences (NCATS), 2012), this text covers Potency for 100 molecules.

SMILES strings stand for the structures. About 12,000 (3.5%) of roughly 340,000 compounds were called active. Where a call stands in place of a potency, no number is given. Inconclusive results (about 18%) are left out. The call rests on the fitted dose curve; in most records, active means well fitted inhibition curve with a large enough effect; inconclusive means small, poorly fitted or top-dose-only effect, or another doubt; inactive means no such curve, though single readings can be large or run the other way. Only a selection was taken, and actives are over-represented in it overall.
Potency means the concentration at half of the fitted maximal effect.

The nature of the assay: qHTS Assay for Inhibitors of Hepatitis C Virus (HCV). As to conditions: Huh7.5.1 HCVcc-Cre infection, luciferase reporter, 44 h; series mostly up to 41.8 µM. The gist of the method:
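Reporter virus HCVcc-Cre (~0.5 moi) infects cells exposed to compound; seeding density 1,000 cells/well with 4 h settling beforehand. Luminescence, 15 sec read, taken 44 h post-infection following a 15 min RT substrate incubation.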
For orientation: In qHTS, concentration-response curves come from the screen itself.
Take `O=S(=O)([N-]c1nc2ccccc2nc1-[n+]1ccc(Cc2ccccc2)cc1)c1ccc(Br)s1`: the Potency is 3.55 µM (active).
Turning to `CC(=O)c1ccc(S(=O)(=O)N2CCN(C(=O)/C=C/c3ccc4ccccc4n3)CC2)cc1`, the Potency entry was “inactive”.
As to `Cc1c(NC(=O)C(C)Oc2cccc(Cl)c2)c(=O)n(-c2ccccc2)n1C` (stereo not given), the Potency result was “inactive”.
Consider `CN(C(=O)COC(=O)Cc1ccccc1[N+](=O)[O-])C1CCS(=O)(=O)C1` (stereo not given), for which the Potency result is “inactive”.
Then `O=C1c2ccccc2C2=Nc3ccccc3SC(c3ccccc3F)C12` (stereo not given), with 5.01 µM (active); and `Cc1ccc(C(=O)NCC(=O)NC2CC2)cc1`, with “inactive”.
With `CCCOC(=O)Nc1sc2c(c1C(=O)OCC)CCC2`, the Potency is 10 µM (active).
Turning to `Cc1ccc2c(c1)C1CN(C)CCC1N2C(=S)Nc1ccc(Cl)cc1Cl` (stereo not given), the Potency was 14.1 µM (active).
Turning to `Cc1ccc2nc(-c3cccnc3)c(NC3CCCC3)n2c1`, the Potency result was “inactive”.
As for `COc1ccccc1CNC(=O)COC(=O)c1cccs1`, the Potency result was “inactive”.
For `Cc1c(NC(=O)CN(C)CC(=O)Nc2ccc(F)c(F)c2F)c(=O)n(-c2ccccc2)n1C`, the Potency result was “inactive”.
Take `OC(COc1ccccc1)Cn1cc(Br)cn1` (stereo not given): the Potency entry was “inactive”.
In the case of `CC(OC(=O)/C=C/c1ccccc1)C(=O)Nc1ccc(C(N)=O)cc1` (stereo not given), the Potency result was “inactive”.
As to `OCCN1CCN(CCO)C1=S`, the Potency result is “inactive”.
`CCOc1cc(N2CCOCC2)c(OCC)cc1NC(=O)c1cc(C)nc2ccccc12`: the Potency entry is “inactive”.
With `Nc1cc(=O)n(Cc2ccccc2)c(=O)n1Cc1ccccc1`, the Potency entry is “inactive”.
Then `COc1ccc(OC)c(C2C3=C(N=c4s/c(=C\c5cccc(O)c5)c(=O)n42)c2ccccc2CC3)c1` (stereo not given), with 10 µM (active).
Consider `Cn1c(=O)[nH]c2c(c(C(=O)O)nn2C)c1=O`, for which the Potency result was “inactive”.
Take `COc1ccccc1NC1=NC(c2ccc(Cl)cc2)N=C(N)N1` (stereo not given): the Potency was 10 µM (active).
`CSc1nsc(SCC(=O)Nc2cc(C(=O)O)ccc2C)n1`: the Potency result is “inactive”.
Then `CC1CCN(c2nc3c(c(=O)[nH]c(=O)n3C)n2CCCc2ccccc2)CC1`, with “inactive”; and `COC(=O)c1ccc(CNC(=O)c2ccc(S(=O)(=O)N3CCCCCC3)cc2)cc1`, with “inactive”; and `Cc1ccc2nc(C)cc(N/N=C/c3ccc(F)cc3)c2c1`, with “inactive”.
Turning to `COCCN(CCOC)C(=S)Nc1ccccc1Cl`, the Potency result is “inactive”.
With `Nc1ccc(Nc2ccccc2)cc1`, the Potency entry was “inactive”.
On to `CCC(=O)N1CCc2cc(Br)c(S(=O)(=O)NCCN3CCCCC3CC)cc21` (stereo not given), for which the Potency entry is “inactive”.
Consider `O=C(CCC(=O)c1ccccc1)NCc1cccc(C(F)(F)F)c1`, for which the Potency result is “inactive”.
Regarding `CN(CC(=O)Nc1ccc(OC(F)(F)F)cc1)C(=O)C1CCC1`, the Potency result was “inactive”.
For `CCn1nc(C(=O)NNS(=O)(=O)c2cc(/C=C/C(=O)O)cc(OC)c2OC)c2ccccc2c1=O`, the Potency result was “inactive”.
As to `O=C1c2ccccc2C(=O)C1C(=O)C1CC1`, the Potency entry is “inactive”.
Take `CCN(CC)C(CNC(=O)CSc1nnnn1-c1cccc(F)c1)c1ccco1` (stereo not given): the Potency was 25.1 µM (active).
With `Cc1cc(C)n2nc(C(=O)OCC(=O)N(C)CC(=O)Nc3ccc(F)cc3)nc2n1`, the Potency result is “inactive”.
In the case of `Cc1cccc(C)c1OCC(O)CN1CCCCC1` (stereo not given), the Potency result was “inactive”.
On to `CC1C(=O)Nc2ccc(S(=O)(=O)N3CCN(c4ccccc4F)CC3)cc2NC1=O` (stereo not given), for which the Potency entry was “inactive”.
For `Cc1ccc(-c2csc(NC(=O)C3=COCCO3)n2)cc1C`, the Potency was 7.94 µM (active).
Consider `COc1ccc(NS(=O)(=O)c2cc(NC(=O)/C=C/c3cc(OC)c(OC)c(OC)c3)ccc2N2CCCCC2)cc1`, for which the Potency entry is “inactive”.
Then `CC(C)(C)NS(=O)(=O)NC(=O)C1=C(N2CCCC2)COC1=O`, with “inactive”; and `Nn1c(SCC(=O)Nc2nccs2)nnc1-c1ccco1`, with “inactive”.
Take `CN(CCc1ccccc1)C(=O)c1cccc(NC(=O)Cc2cccc(NC(=O)C3CCCN(C(=O)CCc4ccccc4)C3)c2)c1` (stereo not given): the Potency is 0.794 µM (active).
On to `Cc1c(C(=O)OCC(=O)N(CCC#N)c2ccccc2)oc2c1ccc1ccccc12`, for which the Potency was 8.91 µM (active).
Then `Cn1cccc1C(=O)Nc1nccs1`, with “inactive”; and `Cc1ccc(S(=O)(=O)CC(=O)Nc2sc(C)c(C)c2C(N)=O)cc1`, with “inactive”; and `Nc1ccccc1Sc1ccc(C(F)(F)F)cc1[N+](=O)[O-]`, with “inactive”.
As to `Oc1ccc(Br)cc1C=Nc1ccc2[nH]ncc2c1`, the Potency entry was “inactive”.
Regarding `CN1CCN(C2Cc3ccc(Cl)cc3Sc3ccc(F)cc32)CC1` (stereo not given), the Potency is 31.6 µM (active).
Regarding `CC1CCCCC1NC(=O)/C(C#N)=C/C=C/c1ccccc1[N+](=O)[O-]` (stereo not given), the Potency is 11.2 µM (active).
`CN(C)/N=C/c1cn(-c2ccccc2)nc1-c1cccnc1`: the Potency entry is “inactive”.
Consider `COc1cc(OC)c(C(=O)NCc2ccc3c(c2)OCO3)cc1OC`, for which the Potency entry is “inactive”.
As to `COc1ccccc1OCc1ccc(C(=O)N2CCN(C)CC2)o1`, the Potency result was “inactive”.
On to `CCCn1c(C)cc(/C=C(\C#N)C(=O)OCC(=O)N(C)c2c(N)n(Cc3ccccc3)c(=O)[nH]c2=O)c1C`, for which the Potency entry was “inactive”.
`CNC(=O)c1ccsc1NC(=O)c1ccc(S(=O)(=O)N2CCOCC2)cc1`: the Potency result was “inactive”.
Then `O=C(Cc1ccc([N+](=O)[O-])cc1)NCCc1ccc2c(c1)OCO2`, with “inactive”; and `Cc1ccc(NC(=O)C/C(N)=N/O)cc1Cl`, with “inactive”.
`CCOC(=O)c1ccc(NC(=O)CS(=O)(=O)c2cn(CC)c3ccccc23)cc1`: the Potency is 14.1 µM (active).
Turning to `COc1ccc(CCN2C(=O)C(C)=C(C)C2=O)cc1OC`, the Potency entry is “inactive”.
With `CCOc1cc(N2CCOCC2)c(OCC)cc1NC(=O)C1=NN(c2cccc(C)c2)C(=O)CC1`, the Potency result is “inactive”.
As to `CCCCc1ccc(NC(=O)CN2C(=O)NC(Cc3ccccc3)C2=O)cc1` (stereo not given), the Potency entry is “inactive”.
Consider `C#CCOCCOCCOCCNc1nc(N2CCOCC2)nc(N2CCN(C(=O)[C@H](Cc3ccc(O)cc3)n3cc(CCO)nn3)CC2)n1`, for which the Potency result is “inactive”.
With `Cc1ccc(C(=O)CN2C(=O)NC3(CCOc4ccccc43)C2=O)s1` (stereo not given), the Potency result is “inactive”.
With `NC(=O)c1ccc(CN2CCC(Cc3ccccc3)CC2)cc1`, the Potency was 11.2 µM (active).
Turning to `CCCCCCCCCCOC(=O)Cn1c(COc2cccc(OC)c2)[n+](C)c2ccccc21`, the Potency entry was “inactive”.
Turning to `CC(=O)Nc1ccc(NC(=O)COC(=O)c2ccccc2C(=O)c2ccccc2)cc1`, the Potency entry is “inactive”.
With `CSc1nc(C)cc(SC(C(C)=O)C(=O)Nc2ccccc2)n1` (stereo not given), the Potency entry is “inactive”.
As to `COc1ccc(C)cc1NC(=O)CSc1cccc[n+]1[O-]`, the Potency result was “inactive”.
`CC(=O)Oc1ccc(C(=O)Nc2nccs2)cc1`: the Potency entry is “inactive”.
For `COc1ccc(CCNC(=O)c2ccccc2-c2ccccc2C(=O)O)cc1OC`, the Potency result was “inactive”.
With `Cc1ccc(C(=O)Nc2nnc(-c3cccs3)s2)cc1C`, the Potency entry was “inactive”.
As for `CN(C)CCCNC(=O)c1ccc2[nH]c3ccccc3c2c1`, the Potency entry was “inactive”.
For `O=C(NCC1CCCO1)c1cc(-c2ccccc2)nc2ccccc12` (stereo not given), the Potency result was “inactive”.
For `CSc1nccc(NC(=O)c2ccc(C(C)(C)C)cc2)n1` the value was 1.78 µM (active); for `c1ccc2c(CNn3cnnc3)cccc2c1`, “inactive”; for `CCC(=O)c1cc(F)ccc1OCC(=O)Nc1ccc2c(c1)OCCO2`, “inactive”.
For the molecule `COc1cc(OC)c(NC(=O)c2ccc(Br)o2)cc1Cl`, the Potency is 11.2 µM (active).
For `COc1ccc(S(=O)(=O)NCCOc2ccccc2)cc1F` the value was “inactive”; for `Cc1cccc(C)c1NC(=O)COC(=O)c1c(C)nn(-c2ccccc2)c1C`, “inactive”; for `CC/C(=C(/c1ccccc1)c1ccc(OCC[N+](C)(C)C)cc1)c1ccccc1`, “inactive”.
As to `COCC(=O)N(C)[C@H]1C[C@H]2c3cc(Oc4ccccc4C)ccc3CCN2C(=O)[C@H]1[C@H](C)O`, the Potency entry is “inactive”.
As to `CCOC(=O)C1(Cc2cccc(OC)c2)CCN(Cc2csc(C(C)=O)c2)CC1`, the Potency was 22.4 µM (active).
Turning to `CC(C)Cn1c(SCC(=O)Nc2ccc(Cl)cc2F)nc(O)cc1=O`, the Potency entry was “inactive”.
On to `O=C(NCCCN1CCOCC1)c1cn(-c2ccccc2)nc1-c1ccc(F)cc1`, for which the Potency result is “inactive”.
Regarding `OC(CNCC1CCCO1)Cn1c2ccc(Br)cc2c2cc(Br)ccc21` (stereo not given), the Potency is 35.5 µM (active).
For the molecule `CCOC(=O)N1CCN(C(=O)COC(=O)c2cccc(S(C)(=O)=O)c2)CC1`, the Potency result is “inactive”.
In the case of `O=[N+]([O-])c1ccc(N2CCN(S(=O)(=O)c3ccc4ccccc4c3)CC2)cc1NCc1ccco1`, the Potency result was “inactive”.
For `Oc1ccc2ccccc2c1N=Nc1nccs1`, the Potency was 8.91 µM (active).
For the molecule `Cc1ccc(C2=CSC3=NS(=O)(=O)CCN23)cc1C`, the Potency entry is “inactive”.
As for `Cc1cc(C)n(CC(O)COc2ccc(C(C)(C)C)cc2)n1` (stereo not given), the Potency entry is “inactive”.
Regarding `CCN(CC(=O)Nc1cc(Cl)ccc1C)C(=O)CSCc1ccccc1`, the Potency entry was “inactive”.
For the molecule `Cc1ccc(C)c(NC(=O)CN(C)C(=O)COc2ccc3ccccc3c2)c1`, the Potency result was “inactive”.
With `COc1ccc(OC)c(/C=N/NC(=O)c2ccc[n+](CC(=O)c3ccccc3)c2)c1`, the Potency entry was “inactive”.
Then `Cc1cccc(NC(=O)Nc2nnc(-c3ccccc3)o2)c1`, with “inactive”.
For the molecule `Cc1n[nH]c(=O)c2c(NC(=O)CSc3ccccc3F)oc(C)c12`, the Potency entry was “inactive”.
For `CCOc1cc(N2CCOCC2)c(OCC)cc1NC(=O)c1ccc(C)s1` the value was 25.1 µM (active); for `CC(=O)c1sc(NC(=O)CCCOc2ccccc2C)nc1C`, “inactive”; for `COc1ccccc1N(CC(=O)Nc1c(C)n(C)n(-c2ccccc2)c1=O)S(=O)(=O)c1ccccc1`, “inactive”.
On to `Cc1ccc(Nc2nc(-c3sc(NC(=O)c4ccccc4)nc3C)cs2)cc1`, for which the Potency result was “inactive”.
With `CCN(CC)S(=O)(=O)c1ccc(Cl)c(C(=O)NCCN2CCOCC2)c1`, the Potency result is “inactive”.
Regarding `OCC1(Cc2ccccc2)CCN(Cc2cc3ccccc3o2)CC1`, the Potency entry was “inactive”.
Turning to `c1c2c(cc3sc(N4CCCCC4)nc13)OCCO2`, the Potency entry was “inactive”.
For `O=C(CSc1n[nH]c(-c2cccs2)n1)N1CCCCC1` the value was “inactive”.
For the molecule `CCOc1ccc(S(=O)(=O)N2CCN(C(=O)c3oc4ccccc4c3C)CC2)cc1`, the Potency result was “inactive”.
